Test results reported in PubChem BioAssay (Tox21).
Results filed as inconclusive are left out. A call without a number means that no potency is given here. Calls of active or inactive are those of the source. Calls follow the shape of the dose curve; as a rule, active = well fitted cell-killing curve with a large enough effect in the repeat runs; inconclusive = weak or mixed curves, or effect the other way; inactive = no such curve, though single readings can be large or run the other way.

Assay: qHTS assay to identify small molecule antagonists of the retinoid-related orphan receptor gamma (ROR-gamma) signaling pathway - cell viability counter screen (AID 1159520); also: nearly all actives have a fitted effect of over 50% in size
Settings: Tet-on RORgamma CHO cells viability, ATP luminescence, 16 h; series mostly up to 92.4 µM
Text: U.S. Tox21 Program National Center for Advancing Translational Sciences [NCATS] NIH Chemical Genomics Center [NCGC] U.S. Environmental Protection Agency [EPA] National Institutes of Environmental Health Sciences [NIEHS] National Toxicology Program [NTP] U.S. Food and Drug Administration [FDA] Tox21 Assay Overview: Nuclear steroid hormone receptors are involved in many biological processes including inflammatory responses, cell proliferation, and apoptosis. Environmental factors or compounds disrupting these nuclear receptor pathways and gene expression may promote susceptibility to immunotoxicants and autoimmune diseases. One important group of these expression factors are the retinoid-related orphan receptors. To assess compounds that may interfere with the retinoid-related orphan receptor gamma (ROR-gamma) transcription factor, a cell-based luciferase assay was used. The CHO cell-based assay utilizes a TET-inducible ROR expression factor and ROR response element-LUC reporter gene. Reporter gene activity was induced using Doxycycline Hyclate and measured after 16 hr incubation. Tet-on ROR gamma CHO cells were used to screen against the Tox21 10K compound library for cytotoxicity by measuring the viability of the cells based on the quantitation of the ATP.
Tox21 Assay Protocol Summary: Tet-on ROR gamma CHO cells were dispensed at 1,000 cells in 4 uL of culture medium per well into white wall/solid bottom 1536-well plates using a Multidrop Combi (Thermo Scientific, Waltham, MA) dispenser. Following incubation at 37 C and 5% CO2 for 4 hr, 23 nL of compounds dissolved in DMSO, positive controls or DMSO only were transferred by a Pintool station (Kalypsys, San Diego, CA) and after 2 hr incubation at 37 C, one ul of 1 uM (final concentration) of Doxycycline Hyclate was added to all the wells by using a Flying Reagent Dispenser (FRD) (Aurora Discovery, San Diego, CA). After 16 hr incubation at 37 C and 5% CO2, 5 uL of CellTiter-Glo reagent (Promega Corporation, Madison, WI) was added to each assay plate using FRD. After 30 min incubation at room temperature, luminescence was quantified on a ViewLux plate reader (Perkin Elmer, Waltham, MA).

Structure (SMILES) | Potency | activity, negative = cytotoxicity
O=C(O)c1c(Cl)ccc2cc(Cl)cnc12 | inactive | –
NCCOS(=O)(=O)O | inactive | –
CN1COCN(Cc2cnc(Cl)s2)/C1=N\[N+](=O)[O-] | inactive | –
COc1ccc(CN2CCNCC2)c(OC)c1OC | inactive | –
Brc1c(Br)c(Br)c(Br)c(Br)c1Br | – | 1.32% [at 8.39 µM] (inactive)
C[C@]12C=CC(=O)C=C1CC[C@@H]1[C@@H]2CC[C@@]2(C)[C@H]1CC[C@]2(C)O | inactive | –
C[C@@H](N)[C@@H](O)c1ccccc1 | inactive | –
CCC1(CC)C(=O)C=CNC1=O | inactive | –
C=CCC1(C(C)CC)C(=O)NC(=O)NC1=O (stereo not given) | inactive | –
CN(CCO)CCO | inactive | –
CC1=C2[C@H]3OC(=O)[C@@H](C)[C@@H]3CC[C@@]2(C)C=CC1=O | inactive | –
CC(C)c1ccc(O)cc1 | inactive | –
C#CCOC(=O)/C=C(C)/C=C/CC(C)CCCC(C)C (stereo not given) | inactive | –
CN1C(=O)COc2c(C(=O)NC3CN4CCC3CC4)cc(Cl)cc21 (stereo not given) | inactive | –
CC(C)N(Cc1ccccc1)C(=O)C(C)(C)C | inactive | –
CCC(C)(C#N)N=NC(C)(C#N)CC (stereo not given) | inactive | –
N#CC(Br)(Br)C(N)=O | inactive | –
O=C(Cl)C(Cl)(Cl)Cl | inactive | –
CCN(CC)C1CCCCC1 | inactive | –
CCOP(=O)(CN(CCO)CCO)OCC | inactive | –

Structure (SMILES) | Potency | activity, negative = cytotoxicity
Cn1c(CCCC(=O)O)nc2cc(N(CCCl)CCCl)ccc21 | inactive | –
CC(Cc1ccccc1)NCCn1cnc2c1c(=O)n(C)c(=O)n2C (stereo not given) | inactive | –
C[C@H](CN1CCOCC1)C(C(=O)N1CCCC1)(c1ccccc1)c1ccccc1 | inactive | –
NC(=O)CS(=O)C(c1ccccc1)c1ccccc1 (stereo not given) | inactive | –
O=C(Cl)OCc1ccccc1 | inactive | –
ClC1=C(Cl)C2(Cl)C(CBr)CC1(Cl)C2(Cl)Cl (stereo not given) | inactive | –
COc1cc(CCN)cc(OC)c1OC | inactive | –
ClCOCCl | inactive | –
Cn1c(N)nc2c3cccnc3ccc21 | inactive | –
CCNP(=S)(OC)O/C(C)=C/C(=O)OC(C)C (stereo not given) | inactive | –
O=C(CCl)NCO | inactive | –
CCNc1nc(Cl)nc(NC(C)(C)C)n1 | inactive | –
C[N+]1(C)CCCCC1 | inactive | –
O=c1[nH]c2ccccc2o1 | inactive | –
CC(C)(C)c1cc(O)ccc1O | inactive | –
CCc1ccc(C2CCNCC2)cc1 | inactive | –
O=C(NC(=O)c1c(F)cccc1F)Nc1cc(Cl)c(F)c(Cl)c1F | inactive | –
O=C(NC(O)C(Cl)(Cl)Cl)NC(O)C(Cl)(Cl)Cl (stereo not given) | inactive | –
CCCN1CCC[C@@H]2Cc3nc(N)ncc3C[C@H]21 | inactive | –
OCC(Cl)CCl (stereo not given) | inactive | –
